From PubChem BioAssay
Hits are enriched below; roughly 7.4% of the tested compounds scored in any of these assays.
Rab9 prom act = qHTS Assay for Rab9 Promoter Activators; Huh7 Rab9 promoter-luciferase reporter, luminescence, 24 h; AID 485297, 2010; Potency, µM (series often up to 9.22 µM), most hits filed as activators; 320,000 tested, 2.8% active; also: nearly all actives have a fitted effect of over 60% in size
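Huh7 cells stably carrying Rab9 promoter–luciferase reporter, plated 1500 cells/well, compound added after 2 h and incubated 24 h at 37 °C; luciferase luminescence then read after 10 min with detection reagent.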
p53 reactivation = qHTS assay for re-activators of p53 using a Luc reporter; 320,000 tested, 0.063% active; AID 504706, 2011; H1299 p53-A138V BP100-luciferase reporter, luminescence, 24 h; Potency, µM (titrated, usually from 92.2 µM), most hits filed as activators; also: nearly all actives have a fitted effect of over 45% in size
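H1299 (p53-null), stable ts p53-A138V + BP100-Luc; 1000 cells/well, Opti-MEM/10% FBS; cpd 4 pt, 1:5; 24 h, 37 deg C, 5% CO2; detection reagent 10 min RT; luminescence.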
NPC1 promoter act = qHTS Assay for NPC1 Promoter Activators | Huh7 NPC1 promoter luciferase reporter, 24 h | Potency, µM (highest dose often 9.22 µM), hits mostly activators | 320,000 tested, 2.4% active | AID 485313, 2010; also: nearly all actives have a fitted effect of over 60% in size
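Compounds in DMSO were transferred onto Huh7 NPC1-luciferase reporter cells pre-incubated 2 h; after 24 h at 37 °C, Amplite reagent was dispensed and luminescence recorded 10 min later.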
FLuc counter = qHTS profiling assay for firefly luciferase inhibitor/activator using purifed enzyme and Km concentrations of substrates (counterscreen for miR-21 project). 360,000 tested, 6.9% active. Luciferin 4-monooxygenase (Photinus pyralis), P08659. Potency, µM (titrated, usually from 57.5 µM), most hits filed as inhibitors. purified FLuc, Km substrates, luminescence inhibition; also: nearly all actives have a fitted effect of over 55% in size
Target sequence (P08659 whole entry, looked up): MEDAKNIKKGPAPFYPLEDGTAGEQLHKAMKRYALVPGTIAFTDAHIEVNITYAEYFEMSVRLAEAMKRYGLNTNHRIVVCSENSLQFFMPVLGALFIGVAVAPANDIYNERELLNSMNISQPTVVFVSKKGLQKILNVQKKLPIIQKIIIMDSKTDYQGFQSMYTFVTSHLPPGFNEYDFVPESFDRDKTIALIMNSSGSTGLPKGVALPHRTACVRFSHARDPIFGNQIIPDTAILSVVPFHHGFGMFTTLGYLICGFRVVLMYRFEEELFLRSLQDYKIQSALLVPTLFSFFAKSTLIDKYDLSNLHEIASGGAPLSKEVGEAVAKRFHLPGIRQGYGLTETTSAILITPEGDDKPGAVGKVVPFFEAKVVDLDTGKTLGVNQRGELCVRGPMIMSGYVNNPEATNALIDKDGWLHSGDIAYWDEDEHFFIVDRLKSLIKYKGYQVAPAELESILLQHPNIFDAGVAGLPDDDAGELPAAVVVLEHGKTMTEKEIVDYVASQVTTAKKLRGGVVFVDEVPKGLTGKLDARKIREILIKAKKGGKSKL
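Purified P. pyralis luciferase (10nM final) with 10uM D-luciferin and 10uM ATP (Km levels) in 50mM Tris acetate pH 7.5, 10mM Mg acetate, 0.01% Tween-20, 0.05% BSA; qHTS 6-point titration, ~60 µM downward; luminescence read.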
SMN2 splice enh = qHTS Assay for Enhancers of SMN2 Splice Variant Expression; HEK293 SMN2-luciferase splicing reporter, luminescence, 30-36 h; Potency, µM (series often up to 46.1 µM), usual class: activators; 210,000 tested, 2.8% active; AID 1458, 2008; also: nearly all actives have a fitted effect of over 55% in size
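qHTS luciferase splicing reporter: luminescence rises when SMN2 exon 7 is included in transfected HEK293 cells. Compound exposure lasted 30-36 h at 37C, with 4.5 mM final sodium butyrate as control, followed by a ONE-Glo read.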
ELG1 genotoxic = qHTS screen for small molecules that induce genotoxicity in human embryonic kidney (HEK293T) cells expressing luciferase-tagged ELG1. HEK293T ELG1-luciferase reporter, luminescence, 16 h. Potency, µM (titrated, usually from 46 µM), usual class: activators. 330,000 tested, 1.3% active. AID 504466, 2011; also: nearly all actives have a fitted effect of over 60% in size
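Reporter readout depends on ELG1 protein level, which increases with genetic stress. After 16 hr compound exposure at 37 °C, luciferase activity was quantified using ONE-Glo.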
Hits are given with their value; . = inactive; ? = inconclusive; / = no result shown; [ ] = remark or other dose. Calls follow the shape of the dose curve; as a rule, active = well fitted curve in the direction sought with a large enough effect; inconclusive = small, poorly fitted or top-dose-only effect, or another doubt; inactive = no such curve, though single readings can be large; an effect the other way counts as inactive or inconclusive.

SMILES	Rab9 prom act	p53 reactivation	NPC1 promoter act	FLuc counter	SMN2 splice enh	ELG1 genotoxic
CCn1c(=O)c2cc(C(=O)N3CCN(c4cccc(Cl)c4)CC3)sc2c2ccccc21	/	/	/	.	.	/
Fc1cccc(CCN2CCNC[C@@H]2CC2CCCCC2)c1	.	.	.	.	/	.
COc1ccc(C)cc1NC(=O)CSc1nc(=O)n(Cc2cccnc2)c2c1CCC2	/	/	/	.	/	/
CN(C)S(=O)(=O)c1ccc(C(=O)Nc2ccccc2C(=O)O)cc1	.	.	.	12µM	.	.
O=C(Nc1ccc2cn[nH]c2c1)c1ccccc1F	2µM	?	2.2µM	9.5µM	11µM	?
COc1cccc(C(=O)Nc2sc(C(C)C)cc2C(N)=O)c1OC	.	.	.	21µM	/	.
COC(=O)c1c(-c2cccs2)csc1NC(=O)COc1ccc(C)cc1	/	/	/	.	/	/
Cc1ccccc1Cn1c(=O)n(CCCCCC(=O)NCc2ccc3c(c2)OCO3)c(=O)c2sccc21	/	/	/	.	.	/
O=C(N/N=C/c1ccc2c(c1)OCCO2)c1ccncc1	.	.	.	9.5µM	/	.
Cc1cccc(OCC(=O)O/N=C(\N)c2ccccn2)c1C	?	?	?	9.5µM	?	?
Cc1ccc(/C(N)=N/OC(=O)CSc2ccccc2)cc1	3.5µM	.	2.5µM	1.7µM	11µM	?
O=C(N/N=C/c1c[nH]c2ccccc12)c1cccs1	?	.	?	9.53µM	/	23.1µM
COc1ccc(CCC(=O)OCC(=O)N(CC(C)C)c2c(N)n(Cc3ccccc3)c(=O)[nH]c2=O)cc1	.	.	.	.	/	.
COc1cc2c(cc1NC(=O)COC(=O)Cn1cnc3ccccc31)oc1ccccc12	?	?	.	19µM	.	23µM
COc1ccc(CCNC(=O)C(=O)NCC(c2cccs2)S(=O)(=O)c2ccc(F)cc2)cc1 (centres undefined)	/	/	/	.	/	/
Cc1ccc(-n2[nH]c(=O)c(-c3ccccn3)c2C)cc1	0.447µM	.	?	0.301µM	/	?
CCOc1ccc(NC(=O)c2ccccc2OCC(=O)c2ccc(C)cc2)cc1	.	.	.	5.4µM	.	.
CCN1CCN(c2c(C=O)c(Cl)nc3ccc(OC)cc23)CC1	.	.	.	.	/	.
COc1ccc(-c2nc(SCC(=O)N(CC(C)C)c3c(N)n(Cc4ccccc4)c(=O)[nH]c3=O)n[nH]2)cc1	.	.	.	1.9µM	/	.
CC(=O)Nc1c(C(=O)Nc2cccc(C)c2)nnn1-c1ccc(C)cc1	/	/	/	16.9µM	.	/
CCOc1ccc(OCC)c(NC(=O)c2ccc(-c3ccccc3)s2)c1	/	/	/	.	.	/
CC(C)Oc1cc(O)c2c(=O)c(-c3ccc(O)cc3)coc2c1	1.4µM	.	0.89µM	5.4µM	7.1µM	16µM
CN(CC(=O)Nc1ccc(F)cc1)C(=O)c1cc(-c2ccco2)nc2ccccc12	.	.	.	?	/	.
Cc1cccc(/C=C(\C(=O)C(=O)O)c2ccc3ccccc3n2)c1	2.2µM	.	2.2µM	?	22µM	15µM
Cc1ccc(-c2csc(-c3nc(-c4ccc(Br)s4)cs3)n2)cc1	/	/	/	.	.	/
CC(=O)Nc1ccc(NS(=O)(=O)c2ccc3[nH]c4c(c3c2)CCCCC4)cc1	/	/	/	.	/	/
Cc1ccc(NC(=O)c2ccccc2OCC(=O)c2ccc(F)cc2)cc1	.	.	.	.	.	.
CC(=O)c1sc(NC(=O)c2ccc(Cn3cc(Br)cn3)o2)nc1C	.	.	.	?	?	.
COc1ccc(C2=NN(S(C)(=O)=O)C(c3cccs3)C2)cc1OC (centres undefined)	?	.	?	16.9µM	/	.
COc1ccc(NC(=O)Cn2nc(C)c3nn(-c4ccc(Cl)cc4)c(C)c3c2=O)cc1	/	/	/	.	/	/
